Screening data deposited in PubChem BioAssay by National Center for Advancing Translational Sciences (NCATS).
Hits are enriched below; roughly 10% of the tested compounds scored in any of these assays.
BAZ2B inh: blocks human BAZ2B. 360,000 tested, 4.4% active. Potency, µM (highest dose often 114 µM), without a hit: at the highest dose activity change, negative = inhibition, actives largely listed as inhibitors. AlphaScreen BAZ2B-H3K14Ac peptide displacement. AID 504333. Q9UIF8; also: % is scaled to controls: 0 for no effect and ±100 for the full control effect; nearly all actives have a fitted effect of over 60% in size
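Compounds, titrated to a top concentration of 110 uM, were incubated 30 min at room temperature with preformed BAZ2B/acetyl-K14 H3 peptide complex (50 nM each). Proximity signal was measured by AlphaScreen after 20 min with beads.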
JMJD2A Tudor inh: blocks the human JMJD2A Tudor domain | O75164 | AlphaScreen JMJD2A-Tudor / H3K4me3 peptide binding | Potency, µM (titrated, usually from 114 µM), for the others: at the top dose activity change, negative = inhibition, usual class: inhibitors | 390,000 tested, 4.4% active; also: % is scaled to controls: 0 for no effect and ±100 for the full control effect; nearly all actives have a fitted effect of over 50% in size
L3MBTL1 inh: inhibitors of human L3MBTL1; Q9Y468; AlphaScreen L3MBTL1–H3K9me1 peptide binding; Potency, µM (doses to about 57.1 µM), for inactives: at the top dose activity, negative = inhibition, hits mostly inhibitors; 230,000 tested, 0.66% active; AID 485360; also: % is scaled to controls: 0 for no effect and ±100 for the full control effect; nearly all actives have a fitted effect of over 60% in size
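L3MBTL1 50 nM + b-AHA-H3(1-15)K9me1 75 nM, 30 min RT; compound added, 30 min RT; streptavidin donor/Ni-chelate acceptor beads 10 ug/mL each final, 30 min RT dark; AlphaScreen read.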
G9a inh: inhibitors of human histone lysine methyltransferase G9a. Q96KQ7. G9a H3K9 monomethylation, AlphaScreen, 2 h. Potency, µM (highest dose often 102 µM), without a hit: at the top dose activity, negative = inhibition, most hits filed as inhibitors. 350,000 tested, 8.8% active; also: % is scaled to controls: 0 for no effect and ±100 for the full control effect; nearly all actives have a fitted effect of over 75% in size
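AlphaScreen read-out: biotin-H3K9 peptide (500 nM) methylation by 20 nM enzyme with 20 uM SAM, 2 h at room temperature after 15 min compound preincubation; anti-monomethyl H3K9 antibody plus donor/acceptor beads, 10 min dark.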
HP1b binding inh: HP1-beta chromodomain-methylated histone interaction inhibition; P83916; AlphaScreen HP1-beta / biotin-H3K9me3 peptide binding; Potency, µM (highest dose often 114 µM), inactives show at the top dose activity change, negative = inhibition, most hits filed as inhibitors; 390,000 tested, 0.56% active; AID 540317; also: nearly all actives have a fitted effect of over 70% in size
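AlphaScreen: HP1-beta (50 nM) preformed 30 min with biotin-H3(1-18)K9me3 peptide (50 nM) in PBS pH 7.4, 0.01% Tween-20. Compound added for 30 min at RT, then streptavidin donor/nickel chelate acceptor beads (10 ug/mL) for 30 min.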
GLS inhibitor: inhibitors of human glutaminase (GLS); Potency, µM (highest dose often 45.5 µM), for the others: at the highest dose activity change, negative = inhibition, most hits filed as inhibitors; GLS enzymatic activity, qHTS titration; 410,000 tested, 0.21% active; O94925; also: % is scaled to controls: 0 for no effect and ±100 for the full control effect
Target sequence (O94925 whole entry, looked up): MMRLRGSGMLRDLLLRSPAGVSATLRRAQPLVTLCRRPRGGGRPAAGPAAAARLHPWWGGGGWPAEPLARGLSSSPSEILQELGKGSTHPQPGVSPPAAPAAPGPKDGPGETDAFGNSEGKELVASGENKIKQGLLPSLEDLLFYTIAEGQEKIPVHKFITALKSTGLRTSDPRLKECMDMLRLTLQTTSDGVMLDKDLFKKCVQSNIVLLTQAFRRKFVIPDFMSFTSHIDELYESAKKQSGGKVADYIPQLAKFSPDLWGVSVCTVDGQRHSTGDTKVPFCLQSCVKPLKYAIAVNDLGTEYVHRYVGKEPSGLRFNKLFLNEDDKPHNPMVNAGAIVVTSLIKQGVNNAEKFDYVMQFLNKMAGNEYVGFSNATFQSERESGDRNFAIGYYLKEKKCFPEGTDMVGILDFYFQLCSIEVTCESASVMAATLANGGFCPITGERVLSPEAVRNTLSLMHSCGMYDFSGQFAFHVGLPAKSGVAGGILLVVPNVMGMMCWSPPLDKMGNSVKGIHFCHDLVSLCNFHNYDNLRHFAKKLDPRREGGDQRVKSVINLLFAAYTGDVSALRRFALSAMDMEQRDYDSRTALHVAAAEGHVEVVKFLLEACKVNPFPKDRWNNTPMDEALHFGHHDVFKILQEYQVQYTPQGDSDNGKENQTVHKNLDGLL
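Human kidney-isoform GLS in 45 mM KH2PO4 pH 8.2, 0.02% Tween-20, with compound, started with 1mM L-Glutamine (added stock). Glutamate oxidase/HRP/Amplex red coupled fluorescence read at start and after 30 min at RT.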
* hit, by the source's call; ? = inconclusive; . = no result given; ! = not active in a repeat; [ ] = another dose, or the depositor's remark. Calls follow the shape of the dose curve; as a rule, active = well fitted curve in the direction sought with a large enough effect; inconclusive = small, poorly fitted or top-dose-only effect, or another doubt; inactive = no such curve, though single readings can be large; an effect the other way counts as inactive or inconclusive. Potency is read from the fitted curve at half-maximal effect.

SMILES	BAZ2B inh	JMJD2A Tudor inh	L3MBTL1 inh	G9a inh	HP1b binding inh	GLS inhibitor
COc1ccc(CN(Cc2ccco2)c2cnc(S(C)(=O)=O)nc2C(=O)Nc2ccc(C)c(Cl)c2)cc1	?	?	.	?	-2%	-7%
Cc1cc(N2CCCCC2)nc2ccc(NC(=O)c3ccc(Br)o3)cc12	?	?	.	50µM*	?	-4%
Cc1cc(C)c(C(=O)COc2cccnc2[N+](=O)[O-])cc1C	50µM*	56µM*	.	7.1µM*	3%	10%
CN(C)c1ncc2nc(-c3cccs3)c(=O)n(CCC#N)c2n1	.	.	.	5%[0.501 µM]	.	.
CCOc1ccc(N2C(=O)C3C(c4ccccc4F)NN(C(=O)c4ccc(C)cc4)C3C2=O)cc1 (stereo not given)	-9%	-20%	-15%	50µM*	24%	3%
CCOC(=O)c1cc(S(=O)(=O)NCc2ccc(C)cc2)[nH]n1	50µM*	-15%	.	5.6µM*	22%[57 µM]	-13%
CN(C)c1ccc(P(=O)(OC2CCCCC2)C(O)c2ccccn2)cc1 (stereo not given)	45µM*	?	-2%	.	41%	3%
COc1ccc(C2NCCc3c2[nH]c2ccccc32)cc1COc1ccc(F)cc1 (stereo not given)	35µM*	40µM*	-14%	?	?	16%
CNCCN(C)c1nc(-c2cccs2)nc2ccccc12	.	-12%	.	.	28%	.
CCOc1ccc(NC(=O)Cn2c(=O)n(-c3cccc(Cl)c3)c(=O)c3c2c2cc(C)ccc2n3C)cc1	11%	-5%	.	28%[59 µM]	76%	-3%
N#Cc1cnc(SCCc2ccccc2)nc1N	-1%	-4%	-2%	?	64%	-1%
O=C(O)c1cc(N/N=C/c2ccncc2)ccc1Cl	-2%	-7%	4%	-46%[59 µM]	18%[57 µM]	-26%
CO/N=C(/C(=O)NC1C(=O)N2C(C(=O)O)=C(CSc3nc(=O)c(O)nn3C)CSC12)c1csc(N)n1 (stereo not given)	.	.	.	1%[2.33 µM]	.	28µM*
CCOc1cc(N2CCOCC2)c(OCC)cc1NC(=O)c1nn(CC)c(=O)c2ccccc12	50µM*	50µM*	-8%	?	-40%	11%
O=C(NCCn1ccc2ccccc21)c1ccc(Cl)cc1	9%	-2%	.	-4%[59 µM]	15%	0%
CCOc1cccc(/C=N/N2CCN(c3ccc(Cl)cc3)CC2)c1O	?	-29%	.	-31%	5%	8%
Nc1nnc(CC(=O)N/N=C\c2cc([N+](=O)[O-])ccc2O)s1	28µM*	?	?	?	29%	-2%
CCc1cccc(NC(=O)c2nc(-c3ccncc3)no2)c1	-29%	-16%	.	-36%[59 µM]	33%	3%
COc1ccc(-c2cc(C(F)(F)F)n3ncc(-c4ccccc4)c3n2)cc1	?	?	.	?	-1%	-11%
COc1ccc(Cn2c(=O)[nH]c3cc(C(=O)N4CCN(c5cc(Cl)ccc5C)CC4)ccc3c2=O)cc1	-5%	-26%	.	-4%[59 µM]	6%	2%
CN1C(=O)C(O)(CC(=O)c2cccs2)c2ccccc21 (stereo not given)	-5%	-12%	6%	-7%	54%	-2%
Cc1ccc(NC(=O)Cc2ccc(-n3cccc3)cc2)c(C)c1	50µM*	-36%[57.1 µM]	?	1%	9%	-9%
COc1ccc(-c2c(C(=O)O)nc3ccccc3c2C(=O)O)cc1	-28%	25µM*	11%	?	2%	2%
O=C(Nc1ccc(Oc2ccc(NC(=O)c3ccco3)c(NC(=O)c3ccco3)c2)cc1)c1ccco1	-21%	-23%	-8%	-14%[59 µM]	5µM*	3%
COc1ccc(C(=O)NCCc2sc(-c3ccc(Cl)cc3)nc2C)c(OC)c1	-13%	?	.	-1%[59 µM]	3%[57 µM]	1%
SMILES	BAZ2B inh	JMJD2A Tudor inh	L3MBTL1 inh	G9a inh	HP1b binding inh	GLS inhibitor
O=C(NCCN1CCOCC1)c1cc(S(=O)(=O)Nc2ccccc2F)c(Cl)cc1Cl	-34%	-7%[11.4 µM]	.	50µM*	32%	0%
Cn1c(=S)n(C)c2ccccc21	-18%	8%	-8%	-7%[59 µM]	62%	2%
C#CCOCCOCCOCCNc1nc(N2CCN(C(=O)[C@H]([C@@H](C)CC)n3cc([C@@H](N)CC(C)C)nn3)CC2)nc(N2CCN(C(=O)[C@H](Cc3cc4ccccc4[nH]3)n3cc([C@@H](N)CC(C)C)nn3)CC2)n1	56µM*	.	.	?	.	.
COc1ccc(-c2c(C)nn(Cc3ccccc3)c2N)cc1	-35%	-29%	3%	45µM*	9%	-5%
Cc1ccc(-c2nc(CCN3C(=O)c4ccccc4C3=O)cs2)cc1	30%	18%	10%	37%	97%	5%
Cc1ccc(C(=O)c2sc(Nc3ccccc3)c(S(=O)(=O)c3ccccc3)c2N)c(C)c1	-31%	?	.	-30%[59 µM]	2%[57 µM]	-3%
O=c1[nH]c(CSc2nnc(COc3ccccc3)n2-c2ccccc2)nc2ccccc12	3%	?	?	4.5µM*	-18%	-3%
CCNc1c(C(=O)O)ccc2c1C(=O)c1ccccc1C2=O	35µM*	-27%	-6%	?	-30%	0%
Cc1ccc(C2=Nc3ccccc3N(CC(=O)Nc3ccccc3F)C(=O)C2)cc1C	-21%	-28%	.	7%[59 µM]	39%	-9%
CN(C)c1ccc(C2C=C(c3ccc(Cl)cc3OC(F)F)Nc3ncnn32)cc1 (stereo not given)	?	45µM*	-14%	35µM*	-25%	3%
COc1ccc(-c2onc(C)c2C)cc1S(=O)(=O)Nc1cccc(C#N)c1	0%	-4%	.	-3%[59 µM]	22%	2%
COCCn1c(SCC(=O)NC(=O)NC(C)C)nc2ccccc21	3%	-9%	1%	-4%	25%	7%
O=c1[nH]n(CCO)c(=O)c2cccnc12	?	56µM*	-2%	?	-14%	13%
O=C(c1ccc(F)cc1)C1CCN(CCn2c(=O)[nH]c3ccccc3c2=O)CC1	?	-19%	-4%	0.79µM*!	1%	1%
C/C(=N\NC(=O)c1cc(Br)ccc1O)c1ccccn1	2%	-30%	.	?	39%	9%
Nc1cc(OCC(F)(F)F)cc([N+](=O)[O-])c1	-3%	-21%	4%	27%	2%	6%
